# Most compounds without a hit are left out; they make up all but 21% or so of the library.
# Pf growth 96h = P. falciparum growth inhibition at 96 hour, primary screen for plastid delayed-death inhibitors. P. falciparum luciferase reporter growth, 96 h. Potency, µM (titrated, usually from 28.7 µM), for inactives: at the highest dose activity change, negative = inhibition, hits mostly inhibitors. AID 504834. 6.9% of 320,000 active; also: potency is read from the fitted curve at half-maximal effect; % is scaled to controls: 0 for no effect and ±100 for the full control effect
#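 Luminescence readout: decreased luciferase signal marks inhibited growth of reporter-expressing P. falciparum in infected red cells (2% hematocrit, 0.05% parasitemia final), exposed to compound two generations (96 h, 37 C, 5% CO2).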
# Cycloheximide cs = counter-screen hit for Shiga toxin inhibitors, cycloheximide. cell reporter, cycloheximide protein synthesis inhibition counterscreen. max response, %. 12% of 300,000 active. AID 2314; in the data active = max response mostly above about 13%, no sharp cut-off; inactive = mostly below about 14%; also: read at 38.3 µM for the half of the compounds with a filed dose; 0% is about no effect
# Shiga inhibitor = Shiga toxin inhibition; Vero cells, Shiga toxin protein synthesis inhibition reporter; inhibition, % at 38.7 µM; 9.2% of 290,000 active; in the data active = inhibition mostly above about 28%, no sharp cut-off; inactive = mostly below about 43%; also: 0% is about no effect
# Pf growth 48h = P. falciparum growth inhibition at 48 hours (one generation); AID 504832; Potency, µM (series often up to 28.7 µM), for inactives: top-dose activity change, negative = inhibition, most hits filed as inhibitors; 5.9% of 310,000 active; P. falciparum luciferase growth in erythrocytes, 48 h; also: potency is read from the fitted curve at half-maximal effect; % is scaled to controls: 0 for no effect and ±100 for the full control effect
#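 Read-out is firefly luciferase luminescence from an integrated reporter in P. falciparum, so falling signal marks reduced parasite growth. Infected erythrocytes were at 2% hematocrit and 0.1% parasitemia (final) in Albumax-supplemented RPMI 1640.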
# HCV inh = HCV inhibition. AID 651820. Huh7.5.1 HCVcc-Cre infection, luciferase reporter, 44 h. 3.4% of 340,000 active. Potency, µM (series often up to 41.8 µM), for inactives: at the top dose activity change, negative = inhibition, usual class: inhibitors; also: potency is read from the fitted curve at half-maximal effect; % is scaled to controls: 0 for no effect and ±100 for the full control effect
#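 Cells (1,000/well) were plated 4 h before compound, then infected with HCVcc-Cre virus (~0.5 moi). After 44 h further culture, infection was read as luciferase luminescence following a 15 min substrate incubation at room temperature.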
# HCMV inh = blocks human cytomegalovirus replication; activity change, negative = inhibition, % at 57.5 µM; HFF cells, HCMV-luciferase reporter, 72 h; hits give low values; 4.5% of 410,000 active; in the data active = activity change below about -60%; inconclusive = no clear call, values can overlap the other calls; inactive = above about -39%; also: % is scaled to controls: 0 for no effect and ±100 for the full control effect
#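 Human foreskin fibroblasts infected with luciferase-reporter HCMV at MOI 1 PFU/cell, compounds at two doses. Luciferase measured 72 h post infection; normalized to buffer-only basal and Salinomycin (10uM) controls.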
# Numbers without * were called inactive; i = inactive; ? = inconclusive; · = not tested or not shown; [ ] = remark or other dose. Unless noted, calls follow the shape of the dose curve; as a rule, active = well fitted inhibition curve with a large enough effect; inconclusive = small, poorly fitted or top-dose-only effect, or another doubt; inactive = no such curve, though single readings can be large or run the other way.
SMILES,Pf growth 96h,Cycloheximide cs,Shiga inhibitor,Pf growth 48h,HCV inh,HCMV inh
CC(OC(=O)c1ccccc1)C(=O)NCc1ccco1 (stereo unspecified),·,·,·,·,4.5%,-5.4
CC1(c2nnc(-c3ccncc3)o2)CC(c2ccccc2)=NO1 (stereo unspecified),·,·,·,·,-8.1%[8.37 µM],?
CCc1cc2ccccc2nc1Cl,5.8%,-4.2,-7.6,-4.7%,4.3%,8.4
Cc1[nH]c(=O)[nH]c(=O)c1S(=O)(=O)N1CCC(C(=O)NC(C)c2ccccc2)CC1 (stereo unspecified),4.15µM*,-3.7,-9.7,-3.8%,9.8%,?
CCOc1ccc(/C=N/NC(=O)Cc2ccccc2)cc1CN1CC2CC(C1)c1cccc(=O)n1C2 (stereo unspecified),-17.7%,·,·,6.57µM*,7.94µM*,-33.2
N/C(Cc1ccc(Cl)cc1Cl)=N\OC(=O)c1ccccc1F,0.0%,53.3*,74.6*,35.3%,3.5%,20.7
COc1ccc(NC(=O)OC(C)C)cc1,i,29.2*,68.3*,92.0%,23.2%,2.1
COc1cc(OC)c(OC)cc1CNC(=O)c1ccc(COc2ccccc2)cc1,?,21.3,28.3,-24.6%,?,?
COc1ccc(-c2csc(C3=C(O)CN(Cc4ccc(Cl)cc4)C3=N)n2)cc1OC,·,-5.3,-19.0,?,11.2µM*,-32.6
C/C(=N/NS(=O)(=O)c1ccc(C)cc1)c1ccc2c(c1)OCO2,-6.1%,-2.0,-5.8,13.7%,13.2%,35.0
Cc1ccc(C)c(NC(=O)CC2Oc3ccccc3NC2=O)c1 (stereo unspecified),-6.4%,-1.1,-3.2,3.5%,4.0%,-18.2
Cc1ccc(NC(=O)N2CCCC2C(=O)NCc2ccc(Cl)cc2)cc1 (stereo unspecified),?,-1.8,-9.3,42.0%,-14.2%,12.7
Cc1nnc(SCC(=O)Nc2nc(-c3ccc(F)cc3)cs2)[nH]c1=O,-10.6%,21.4*,45.4,24.0%,-28.9%,-13.9
O=c1cc(-c2ccccc2)oc2cc(O)cc(O)c12,·,·,·,·,-18.7%,·
CCc1ccc2nc(NC(=O)C3CCN(c4ncnc5sc(C)c(C)c45)CC3)sc2c1,-10.4%,·,·,?,-5.9%,20.7
Nc1nc(-c2ccccc2)cn1/N=C/c1ccccc1,10.5%,38.2*,33.8,14.3%,?,-2.0
CCOc1ccccc1N1CCN(C(=O)c2ccc3nc(N)sc3c2)CC1,·,·,·,·,?,-10.6
O=C(c1cc2ccc([N+](=O)[O-])cc2oc1=O)N1CCOCC1,-8.2%,0.7,-3.6,-13.8%,9.9%,41.1
Cc1csc(NC(=O)CSc2ccccc2F)n1,6.6%,36.6*,83.7*,136.4%,0.4%,18.1
Cc1ccc(-c2nc(-c3ccccn3)sc2CC(=O)O)cc1,15.6%,-5.0,-1.6,-4.4%,20.2%,-14.2
CCc1cc(=O)oc2cc(C)cc(OCC(=O)N[C@@H](CSCc3ccccc3)C(=O)O)c12,-14.9%,-2.1,18.9,?,3.0%,10.0
CC(=O)c1cccc(NC(=O)c2nc3ccccc3nc2N2CCCCC2)c1,·,·,·,·,·,20.2
COc1cc(-c2cc(OC)c3c(C)oc(C)c3c(=O)c2)ccc1OC(=O)c1ccccc1C,·,·,·,·,·,-9.9
CCOCCCNC(=O)c1ccc2nc(-c3ccc(OC)c(OC)c3)c(-c3ccc(OC)c(OC)c3)nc2c1,14.1%,-1.8,2.8,3.7µM*,?,50.6
CC1CCc2c(C(=O)Oc3cccc(-n4cnnn4)c3)csc2C1 (stereo unspecified),?,-0.8,-8.6,5.86µM*,-19.7%,-21.6
SMILES,Pf growth 96h,Cycloheximide cs,Shiga inhibitor,Pf growth 48h,HCV inh,HCMV inh
C/C(=N/NS(=O)(=O)c1cccc([N+](=O)[O-])c1)c1ccc2c(c1)OCO2,0.828µM*,4.5,4.1,20.5%,4.3%,2.1
CCOC(=O)c1c(NC(=O)COC(=O)CC(NC(C)=O)c2ccccc2)sc(C(=O)NC)c1C (stereo unspecified),?,·,·,?,10µM*,29.1
COc1ccc(C2SCC(=O)N2c2nnc(C34CC5CC(CC(C5)C3)C4)s2)cc1 (stereo unspecified),0.0%,0.7,-4.1,0.2%,-20.7%,-4.5
O=C(CSc1nnc(C2COc3ccccc3O2)o1)NC1CCCCC1 (stereo unspecified),0.5%,20.0*,39.0,4.7%,-16.7%,8.5
Cc1cccc(/C=C/c2onc(C)c2S(=O)(=O)N2CCC(C(=O)NC(C)C)CC2)c1,?,2.1,-5.5,?,4.9%,22.9
CC(=O)NNc1nc(-c2ccc(NC(C)=O)cc2)cs1,-12.1%,2.7,10.6,29.9%,8.3%,?
Cc1cccc(NC(=S)N/N=C(\c2ccccc2)C(C)C)c1,38.0%,25.9*,54.8*,?,?,4.8
COC(=O)c1ccc(CN2CCN(C3CCCC3)C(CCO)C2)cc1 (stereo unspecified),13.1%,-2.1,-3.6,-10.3%,9.0%,28.2
CCOC(=O)C1=C(c2ccccc2)O/C(=C(\C(=O)OC)C(F)(F)F)S1,9.28µM*,0.4,-4.1,·,-17.0%,-3.1
COC(=O)/C=c1/s/c(=C(/C#N)C(=O)N2CCCCC2)n(-c2ccccc2)c1=O,-16.0%,-6.8,-11.5,7.5%,1.6%,-68.8*
C[C@@H](NCCc1ccc(O)cc1)[C@@H](O)c1ccc(O)cc1,·,·,·,·,5.8%,103.1
CCc1ccc(S(=O)(=O)c2nnn3c2nc(Nc2cc(OC)cc(OC)c2)c2cc(Cl)ccc23)cc1,·,·,·,·,·,4.1
CC(=O)c1ccc(NC(=O)CSc2nccn2CCc2ccccc2)cc1,·,33.0*,87.9*,104.3%,-2.4%,90.0

# Assay outcomes: PubChem BioAssay, National Center for Advancing Translational Sciences (NCATS)
